# Rv3671c inh – inhibits the M. tuberculosis serine protease Rv3671c | P9WHR9 | AID 2606 | 320,000 tested, 0.048% active | inhibition, % at 5.96 µM; in the data active means inhibition above about 38%;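 further: extracellular domain of Rv3671c used as enzyme; 0% = enzyme with DMSO and 100% = no enzyme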
# Target sequence (P9WHR9 whole entry, looked up, the tested form may be a part): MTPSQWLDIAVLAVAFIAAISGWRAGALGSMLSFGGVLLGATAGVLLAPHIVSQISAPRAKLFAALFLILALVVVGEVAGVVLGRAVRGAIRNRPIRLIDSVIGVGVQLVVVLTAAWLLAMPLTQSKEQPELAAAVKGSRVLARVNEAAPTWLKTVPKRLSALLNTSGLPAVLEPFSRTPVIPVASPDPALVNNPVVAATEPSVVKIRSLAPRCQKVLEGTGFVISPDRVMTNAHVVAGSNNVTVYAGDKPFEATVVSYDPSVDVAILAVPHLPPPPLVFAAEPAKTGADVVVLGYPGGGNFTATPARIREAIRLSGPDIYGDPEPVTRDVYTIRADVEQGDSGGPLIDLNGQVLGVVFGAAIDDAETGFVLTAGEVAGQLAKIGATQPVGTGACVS
# Mtb betalactam – beta-lactam sensitization of Mtb H37Rv. 330,000 tested, 0.27% active. inhibition, % at 25 µM. M. tuberculosis H37Rv growth with meropenem, percent inhibition. AID 434955; call rule not given here;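 further: growth measured after seven days incubation then overnight dye step; 0% = bacteria only wells and 100% = bacteria with antibiotic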
# FadD28 FP inh – M. tuberculosis FadD28 bisubstrate binding inhibition; inhibition, % at 12.5 µM; FadD28 bisubstrate probe binding, fluorescence polarization; 360,000 tested, 0.22% active; in the data active means inhibition above about 8.5%, passing the limit was not always enough
# GDH-TPI inh – inhibits GDH-TPI coupling enzymes, artifact for Mtb FBA screen. GDH-TPI coupled enzyme counterscreen, NADH absorbance. inhibition, % at 4.8 µM. 360,000 tested, 1.2% active. AID 588335; in the data active means inhibition above about 30%;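 further: 0% = DMSO wells and 100% = wells lacking the enzyme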
# FBA Mtb inh – inhibits M. tuberculosis FBA enzyme; P9WQA3; purified M. tuberculosis FBA, fluorescence read-out; inhibition, % at 1 µM; 360,000 tested, 2.3% active; in the data active means inhibition above about 27%;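 further: 0% = vehicle and 100% = reference inhibitor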
# UGM FP inh – inhibitors of M. tuberculosis UDP-galactopyranose mutase | P9WIQ1 | purified UGM, fluorescence polarization probe displacement | inhibition, % at 10 µM | 320,000 tested, 0.06% active | AID 504406; in the data active means inhibition above about 10%, passing the limit was not always enough
# Starred values were filed as active, the others as inactive; ? = inconclusive; · = no result shown; + = active, no number. Compounds with a hit are over-represented: about 3.7% of the library has one in this group of screens.
SMILES,Rv3671c inh,Mtb betalactam,FadD28 FP inh,GDH-TPI inh,FBA Mtb inh,UGM FP inh
C[C@@H]1COC(=O)[C@@H](CC(=O)OC(C)(C)C)C/C=C\C[C@@H](CC(=O)N[C@H](CO)Cc2ccccc2)C(=O)N1,-10,2,-3,3,0,3
CCn1c(SCC(=O)NC2CCCC2)nnc1-c1ccccn1,4,-11,-3,-11,4,0
Cc1cccc2c(C(=O)O)c3c(nc12)CCCCC3,-1,-11,-4,3,1,2
COc1ccc(/C=N/Nc2nonc2N)cc1,0,1,-2,25,2,0
O=C(/C=C\Nc1ccccn1)c1ccc(Cl)cc1,-7,6,-2,31*,1,0
CCCCC(=O)Nc1ccc(C(=O)NNC(=S)NC(=O)c2ccccc2[N+](=O)[O-])cc1,3,0,-2,38*,0,1
CC1CCN(S(=O)(=O)c2ccc3nc(N4CCN(c5ccccc5)CC4)ccc3c2)CC1,1,5,·,·,·,-1
COc1cc(-c2ccc3c(=O)c4ccccc4n(C)c3c2)cc(OC)c1OC,-23,5,-6,2,20,1
Cc1ccc2nc(-c3ccc(NC(=O)C(C)Sc4nncs4)cc3)sc2c1 (configuration not stated),-41,64,2,34*,15,3
COc1ccc(/C=N/N(Cc2ccccc2)c2ccccc2)cc1O,0,24,12*,8,-3,2
Cc1ccc2c(c1)-n1c(nc3ccc(C)cc3c1=O)C(Cc1ccccc1)NC2=O (configuration not stated),-10,-3,·,·,·,-1
O=C(c1ccc(=O)oc1)N1CCN(C(c2ccccc2)c2ccccc2)CC1,0,-10,-3,39*,9,-2
Cc1ccc(C(O)c2ncc(-c3ccc4ccccc4c3)[nH]2)c(C)c1 (configuration not stated),·,·,-2,4,16,·
COc1cc(/C=N/NC(=O)c2ccc(O)cc2)ccc1OCC(=O)N1CC(C)OC(C)C1 (configuration not stated),0,-8,-4,52*,-4,-2
COc1ccc2nc(-c3ccc(N)cc3)[nH]c2c1,15,0,-3,30,+,-1
CCc1ccc(S(=O)(=O)Nc2ccc(-c3nc4cccnc4s3)cc2)s1,-7,4,-2,45*,+,-2
COc1ccc(/C=C/C(=O)NC(=S)NNC(=O)c2cccs2)cc1OC,13,-3,-3,21,2,-2
CC1(C)Nc2ccccc2C(=O)N1c1ccccc1,0,-7,2,8,115*,3
CC1(C(=O)N2Cc3ccccc3C2)CCN1C(=O)C1(c2ccc(Cl)cc2)CC1 (configuration not stated),·,·,-1,16,0,·
CCOCCn1c(=NC(=O)CSCC(=O)Nc2cc(C)on2)sc2cc(OC)ccc21,2,-2,-3,20,6,0
CC(c1ccccc1)n1c(S(=O)(=O)O)nc2ccccc21 (configuration not stated),-1,-4,-6,-4,-1,1
COc1cc(Cn2c3ccc(NC(=O)CC(C)(C)C)cc3c(=O)n2C)ccc1F,·,·,-2,18,178*,·
Cn1c(=O)n(C)c2cc(/C=N/NC(=O)c3ccc(Cl)cc3)ccc21,-2,-2,-2,51*,4,0
CCC(=O)Nc1ccc(S(=O)(=O)NC[C@H]2O[C@@H](n3cc(C)c(=O)[nH]c3=O)C[C@@H]2O)cc1,·,·,-4,-9,-4,·
CC(C)Cc1nnc(NC(=O)CCC(=O)NC2CCCC2)s1,-11,-6,-4,-9,-1,1
SMILES,Rv3671c inh,Mtb betalactam,FadD28 FP inh,GDH-TPI inh,FBA Mtb inh,UGM FP inh
Cc1ccc(/C=C/C(=O)Nc2nnc(C)s2)o1,-2,-4,1,32*,2,1
COc1cc(/C=N/N=C(\N)c2nonc2N)cc(OC)c1O,9,-4,-2,36*,-2,-1
COc1ccc(-c2cc(NC=O)c3ncc(-c4ccc(OC)c(OC)c4)n3c2)cc1,·,·,0,10,0,·
O=C1C(=NO)C(c2ccccc2)Oc2ccccc21 (configuration not stated),·,·,-2,0,-1,·
COc1ccc(/C=C(\NC(=O)c2ccccc2)C(=O)N/N=C/c2cccnc2)cc1,0,-2,-4,39*,-2,3
O=C(NC1CC1)c1ccc(NC(=O)C2CCCCC2)cc1,·,·,-5,0,-1,·
Cc1nc(N)nc(N)c1-c1ccc([N+](=O)[O-])cc1,·,·,-2,6,-4,·
COc1cccc(-c2cc(-c3cccnc3)nc(N)c2C#N)c1,-9,-5,-2,12,127*,-4
CCCN(CCC)Cc1cc(=O)oc2cc(C)c(C)cc12,·,·,-4,·,4,·
COc1c2ccc(C(=O)NCCCCc3ccccc3)cc2nn1C,5,-9,-2,3,26,1
CCCCn1nc(C(=O)Oc2ccc3c(C)cc(=O)oc3c2)c2ccccc2c1=O,3,84,2,4,+,·
CN(C)c1ccc(-c2nnc(-c3ccccc3F)o2)cc1,4,-2,-2,33*,22,3
O=c1oc2cc(OCc3c(F)c(F)c(F)c(F)c3F)ccc2cc1-c1ccccn1,-2,76,-1,-1,4,-1
O=C1c2ccccc2NC2(CCCC2)N1O,2,3,-2,14,1,-5
COc1ccc(CCNC(=O)COc2cc(C)cc3oc(=O)cc(C)c23)cc1,-4,6,-2,6,3,-3
CN(C)c1oc(-c2ccccc2)nc1C#N,5,-3,-1,18,+,0
C(=NN=C(NN=Cc1cccs1)NN=Cc1cccs1)c1cccs1,·,·,1,44*,2,·
CC(=O)c1cccc(NC(=O)COC(=O)c2ccccc2C)c1,3,3,?,-6,0,0
COc1ccc(-c2noc(CCC(=O)NC3CCCCC3)n2)cc1,0,-2,-3,-5,4,-2
COc1cnc(-c2ccccn2)nc1N(C)c1ccccc1,-9,73,-5,6,3,1
CCCCn1c(N)c(N(CCOC)C(=O)c2oc3c(Cl)cccc3c2C)c(=O)[nH]c1=O,·,·,-1,14,4,·
COc1cc(/C=C2/SC(=S)N(CC(=O)NNC(=O)c3ccc(F)cc3)C2=O)cc(OC)c1OC,·,·,-1,12,1,·

# Screening data: PubChem BioAssay, several laboratories
